Results reported in PubChem BioAssay (NCATS).
Activity calls are given as the source filed them. How the calls were made is not given here.

Test system: HIV-1 nucleocapsid protein NCp7 (binding to TG oligonucleotide)
Test: HIV Nucleocapsid (AID 346);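 further: potency is for inhibitors that block NC binding and lower polarization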
Settings: HIV-1 NC / fluorescein-TGTGTGTG probe, fluorescence polarization
Method in brief: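 NCp7 100 nM + fluorescein TG4xF 10 nM; Hepes pH 7.5/250mM NaCl/1uM ZnCl2/0.004% PEG 20000; 1 hr RT; FP, 45 s exposure; oligo-only wells as negative control.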
Potency means the concentration at half of the fitted maximal effect.

## Cn1cccc1C(=O)N1CCC2(CCCN(c3ncccn3)C2)CC1
  Potency: > 20 µM (inactive)

## Cc1nc2cnc(Oc3cccc(Cl)c3)nc2n(Cc2ccc(F)cc2)c1=O
  Potency: > 20 µM (inactive)

## CN(C)C(=O)c1ccc(-c2nc(NCc3cccs3)c3ccccc3n2)cc1
  Potency: > 20 µM (inactive)

## Cc1cccc(CNc2nc(-c3cccnc3)nc3ccccc23)c1
  Potency: > 20 µM (inactive)

## O=C(c1cccc(F)c1)N1CCC2(CCCN(c3cccc(-c4ccccc4)c3)C2)CC1
  Potency: > 20 µM (inactive)

## COCC(=O)N1CCC2(CC1)CN(C(=O)Nc1cccc(C#N)c1)C2
  Potency: > 20 µM (inactive)

## COc1ccccc1CNc1ncncc1-c1ccccc1C
  Potency: > 20 µM (inactive)

## COCCNc1ncnc2ccc(-c3cccnc3)cc12
  Potency: > 20 µM (inactive)

## N#Cc1ccc(CN2CC[C@@]3(CCCN(C(=O)c4cccc(F)c4)C3)C2)cc1
  Potency: > 20 µM (inactive)

## O=C(c1cnccn1)N1CCC2(CC1)CCN(C(c1ccccc1)c1ccccc1)CC2
  Potency: > 20 µM (inactive)

## COc1ccc(CNc2ccnc(-c3cccc(NS(C)(=O)=O)c3)n2)c(OC)c1
  Potency: > 20 µM (inactive)

## COc1ccc(CNc2ccnc(-c3cccnc3)n2)c(OC)c1
  Potency: > 20 µM (inactive)

## CC(C)CN1CC[C@@]2(CCCN(C(=O)c3cccc(F)c3)C2)C1
  Potency: > 20 µM (inactive)

## CN(C)c1cc(-c2cccc(NS(C)(=O)=O)c2)ncn1
  Potency: > 20 µM (inactive)

## CN(C)c1ncc2nc(-c3cn(C)c4ccccc34)c(=O)n(C[C@H]3CCCO3)c2n1
  Potency: > 20 µM (inactive)

## CCNc1ncc2nc(-c3ccc(Cl)cc3)c(=O)n(C)c2n1
  Potency: > 20 µM (inactive)

## CNc1cc(-c2ccccc2C)ncn1
  Potency: > 20 µM (inactive)

## FC(F)(F)c1ccccc1-c1ccc2ncnc(N3CCOCC3)c2c1
  Potency: > 20 µM (inactive)

## Cc1noc(C)c1-c1cc(NC2CCNCC2)ncn1
  Potency: > 20 µM (inactive)

## Cn1c(=O)c(-c2ccc(Cl)cc2)nc2cnc(Oc3cccc(Cl)c3)nc21
  Potency: > 20 µM (inactive)

## COc1cccc(-c2cncnc2NCCN2CCOCC2)c1
  Potency: > 20 µM (inactive)

## CN1CCN(c2ncc3nc(-c4ccccc4)c(=O)n(C4CC4)c3n2)CC1
  Potency: > 20 µM (inactive)

## CN1CCN(c2ncc3nc(-c4ccc(Cl)cc4)c(=O)n(-c4ccccc4)c3n2)CC1
  Potency: > 20 µM (inactive)

## Cc1cnc(CNc2ncnc3ccc(-c4cccc(C#N)c4)cc23)cn1
  Potency: > 20 µM (inactive)

## COCCn1c(=O)cnc2cnc(Oc3cccc(Cl)c3)nc21
  Potency: > 20 µM (inactive)

## CS(=O)(=O)N1CCC2(CCCN(C(=O)Nc3cccc(C#N)c3)C2)CC1
  Potency: > 20 µM (inactive)

## O=C(c1ccco1)N1CCC2(CCN(Cc3cc(C(F)(F)F)cc(C(F)(F)F)c3)CC2)CC1
  Potency: > 20 µM (inactive)

## COc1cccc(Nc2ncc3nc(C)c(=O)n(CCc4ccccc4)c3n2)c1
  Potency: > 20 µM (inactive)

## N#Cc1cccc(NC(=O)N2CC[C@@]3(CCCN(C(=O)c4ccco4)C3)C2)c1
  Potency: > 20 µM (inactive)

## O=C(Oc1ccccc1)N1CCC2(CC1)CN(c1ccccn1)C2
  Potency: > 20 µM (inactive)

## COc1ccc(C(=O)N2CCC3(CC2)CCN(c2ncccn2)CC3)cc1
  Potency: > 20 µM (inactive)

## N#CCCn1c(=O)c(-c2ccc(F)cc2)nc2cnc(N3CCNCC3)nc21
  Potency: > 20 µM (inactive)

## O=c1c(-c2ccccc2)nc2cnc(N3CCOCC3)nc2n1Cc1cccs1
  Potency: > 20 µM (inactive)

## CC(C)CN1CC2(CCN(C(=O)c3cccc(F)c3)CC2)C1
  Potency: > 20 µM (inactive)

## O=c1cnc2cnc(N3CCNCC3)nc2n1CCc1ccccc1
  Potency: > 20 µM (inactive)

## COc1ccc(Oc2ncc3nc(-c4ccc(OC)cc4)c(=O)n(C4CC4)c3n2)cc1
  Potency: > 20 µM (inactive)

## COc1ccccc1-c1cncnc1NCCNC(C)=O
  Potency: > 20 µM (inactive)

## COCCn1c(=O)c(C)nc2cnc(N3CCNCC3)nc21
  Potency: > 20 µM (inactive)

## COc1ccc(-c2nc3cnc(N4CCOCC4)nc3n(Cc3cccc(OC)c3)c2=O)cc1
  Potency: > 20 µM (inactive)

## Cn1cccc1C(=O)N1CCC[C@@]2(CCN(Cc3nccs3)C2)C1
  Potency: > 20 µM (inactive)

## COCCNc1nc(-c2ccc(C(=O)N(C)C)cc2)nc2ccccc12
  Potency: > 20 µM (inactive)

## CC(C)NC(=O)N1CC2(CCN(C(=O)c3ccncc3)CC2)C1
  Potency: > 20 µM (inactive)

## CN(C)c1ccc(-c2cncnc2NCc2cccs2)cc1
  Potency: > 20 µM (inactive)

## O=S(=O)(c1ccccc1)N1CCC2(CCN(c3ccncc3)CC2)CC1
  Potency: > 20 µM (inactive)

## CN(C)C(=O)c1ccc(-c2ccc3ncnc(N4CCNCC4)c3c2)cc1
  Potency: > 20 µM (inactive)

## Cc1noc(C)c1-c1cc(Nc2ccccc2)ncn1
  Potency: > 20 µM (inactive)

## Cc1ccccc1-c1ccc2ncnc(-n3ccnc3)c2c1
  Potency: > 20 µM (inactive)

## c1ccc(CNc2nc(-c3ccoc3)nc3ccccc23)cc1
  Potency: > 20 µM (inactive)
